According to PubChem BioAssay (NCATS):
Records with an inconclusive call do not appear. Unmarked numbers belong to inactive results. Calls of active or inactive are those of the source. Unless noted, the call rests on the fitted dose curve; in most records, active means well fitted activation curve with a large enough effect; inconclusive means small, poorly fitted or top-dose-only effect; inactive means flat fitted curve, though single readings scatter.

Tests used:
[1] = Cell Proliferation Assay against the TMD8 Cell Line (Caspase readout at 16 hrs) (AID 651712); conditions: TMD8 lymphoma cells, caspase activation luminescence; further: potency means the concentration at half of the fitted maximal effect
Procedure, shortened: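 Caspase-Glo luminescence measured apoptosis after a 16 h, 37 C compound exposure of TMD8 cells (500 cells/well, 5% FBS RPMI). DMSO set 0% and bortezomib at 9.2 uM final set 100% activity.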

[2] = qHTS assay for small molecule agonists of the antioxidant response element (ARE) signaling pathway (AID 651741; active means well fitted activation curve with a large enough effect in the signal ratio; the % refers to the signal ratio; further: potency means the concentration at half of the fitted maximal effect); conditions: HepG2 ARE-bla reporter, beta-lactamase FRET ratio, 16 h
Procedure, shortened: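 Agonist activity is measured as ARE-driven beta-lactamase expression in a stable HepG2 reporter line, using 16 h compound treatment at 37 C and a FRET substrate fluorescence readout after 2 h.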

[3] = qHTS assay for small molecule activators of the nuclear factor-kappa B (NF-kB) signaling pathway (AID 651749; active means well fitted activation curve with a large enough effect in the signal ratio; the % refers to the signal ratio; further: % of control where 0% means no effect); conditions: NF-kB-bla ME-180 cells, beta-lactamase FRET ratio, 16 h; stronger effect = higher value
Procedure, shortened: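 FRET-based beta-lactamase detection in ME-180 cells reports NF-kB response-element-driven transcription following overnight (16 hr) compound treatment.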

[4] = target: Tumor necrosis factor (Homo sapiens) (UniProt P01375); assay: qHTS assay to identify small molecules that stimulate Tumor Necrosis Factor-alpha (TNF-alpha) secretion (AID 651757; active means well fitted curve in the direction sought with a large enough effect in the signal ratio; the % refers to the signal ratio; further: 0% is about no effect); conditions: Human cells, HTRF 665/615 ratio; series mostly up to 92.2 µM
Procedure, shortened: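 THP-1 cells, 3000/well; compound 17 hrs, 37 C; add cryptate/XL665 anti-TNF-alpha antibody pair; 3 hr RT; TR-FRET (HTRF) read of secreted TNF-alpha. Quantitative HTS format.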

[5] = qHTS assay to identify small molecules that stimulate interleukin-8 (IL-8) secretion (AID 651758; active means well fitted activation curve with a large enough effect in the signal ratio; the % refers to the signal ratio; further: 0% is about no effect); conditions: HTRF ratio (665/615); series mostly up to 92.2 µM
Procedure, shortened: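 Secreted IL-8 measured homogeneously by TR-FRET (two labelled anti-IL-8 antibodies, 1-3 h at room temperature) after a 16 h, 37 C compound treatment of THP-1 cells at 2000 cells/well.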

Chain of Tumor necrosis factor (Homo sapiens) (P01375 whole entry, looked up): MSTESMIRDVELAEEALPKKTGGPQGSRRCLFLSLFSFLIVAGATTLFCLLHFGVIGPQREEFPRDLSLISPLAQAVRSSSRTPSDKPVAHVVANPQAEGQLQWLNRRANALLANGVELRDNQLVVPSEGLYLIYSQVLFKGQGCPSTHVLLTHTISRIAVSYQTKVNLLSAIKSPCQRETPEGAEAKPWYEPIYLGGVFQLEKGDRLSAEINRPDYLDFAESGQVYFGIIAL

**Q.** Which Potency [1] does the source give for `Cn1c(Nc2ccc(C(F)(F)F)cc2)nc2cc(Oc3ccnc(-c4ncc(C(F)(F)F)[nH]4)c3)ccc21` here?
**A.** 16.6 µM (active)

**Q.** What does the source list for `Cc1cc(O)c2c(c1)C(=O)c1cccc(O)c1C2=O`?
**A.** Potency [2]: 26.6 µM (active); activation [3]: -0.078%; outcome [4]: inactive; outcome [5]: inactive

**Q.** Which activation [3] does the source give for `OC[C@@H](O)[C@@H](O)[C@H](O)[C@@H](O)CO` here?
**A.** -0.0055%
